Source: PubChem (National Center for Advancing Translational Sciences (NCATS))
TDP1 cell CPT: DT40-hTDP1 cell growth loss with CPT | chicken DT40 Tdp1-/-;hTDP1 cells + 20 nM CPT, ATP luminescence, 48 h | Potency, µM (series often up to 46.2 µM), usual class: inhibitors | actives 12% (n = 420,000); also: nearly all actives have a fitted effect of over 55% in size
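Chicken DT40 Tdp1-/- cells stably complemented with human TDP1 were seeded at 400 cells/well in medium containing 20 nM camptothecin, exposed to pin-transferred compounds, and grown at 37 °C for at least 48 hr. Viability was read as ATP luminescence.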
IL-1B inflam inh: inhibitors of inflammasome signaling (IL-1 beta secretion); THP-1 LPS/ATP IL-1B secretion, AlphaLISA, 16 h; stronger effect = lower value; activity change, % at 57.5 µM; actives 4.7% (n = 360,000); AID 743279; in the data active = activity change below about -50%; inconclusive = mostly about -30% to -49%
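Secreted IL-1B measured by AlphaLISA bead assay after 16 h compound exposure of THP-1 cells; compounds (final up to 57.5 uM) added 1 h before LPS (250 ng/mL) and ATP (1.25 mM) stimulation; lower signal means less secretion.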
TGFb inhibitor: inhibitors of TGF-b signaling; HepG2 CAGA-GFP TGF-b/SMAD3 reporter, GFP fluorescence, 18 h; TGF-beta stimulated, 500 pg/mL final; Potency, µM (titrated, usually from 46.1 µM), most hits filed as inhibitors; actives 1.2% (n = 410,000); AID 588855; also: nearly all actives have a fitted effect of over 65% in size
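Using HEPG2 CAGA-GFP reporter cells at 1000 cells/well, we pinned test compounds, stimulated with recombinant TGF-beta (500 pg/mL final) and measured total well GFP after 18 h.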
TDP1 cell noCPT: qHTS for Inhibitors of human tyrosyl-DNA phosphodiesterase 1 (TDP1): qHTS in cells in absence of CPT | DT40 Tdp1-/- hTDP1 cells, no CPT, ATP luminescence, 48 h | Potency, µM (titrated, usually from 46.2 µM), hits mostly inhibitors | actives 15% (n = 420,000) | AID 686978, 2013; also: nearly all actives have a fitted effect of over 55% in size
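No-CPT arm: Tdp1-/-;hTDP1 DT40 cells (400/well) plus compounds, incubated ≥48 hr at 37 °C. Readout CellTiter-Glo luminescence.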
HepG2 tox: kills HepG2 cells in TGF-b inhibitor counter-screen | AID 588856 | actives 0.76% (n = 410,000) | Potency, µM (highest dose often 46.1 µM), most hits filed as cytotoxic | HepG2 CAGA-GFP viability, ATP luminescence, 18 h
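HepG2 CAGA-GFP cells (1000/well, DMEM with 1% FBS) received compound, then TGF-beta at 500 pg/mL final, and were incubated 18 hours at 37 degrees C. Viability was read by CellTiter-Glo luminescence. Media-only wells were set as complete cell-killing and DMSO as no toxicity.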
S-ASM inh: human S-ASM enzyme inhibition; P17405; placental ASM, HMU-PC fluorogenic substrate, 60 min; Potency, µM (top dose mostly 57.5 µM), usual class: inhibitors; actives 0.006% (n = 340,000); AID 504937
Target sequence (P17405 47-631 limits assumed): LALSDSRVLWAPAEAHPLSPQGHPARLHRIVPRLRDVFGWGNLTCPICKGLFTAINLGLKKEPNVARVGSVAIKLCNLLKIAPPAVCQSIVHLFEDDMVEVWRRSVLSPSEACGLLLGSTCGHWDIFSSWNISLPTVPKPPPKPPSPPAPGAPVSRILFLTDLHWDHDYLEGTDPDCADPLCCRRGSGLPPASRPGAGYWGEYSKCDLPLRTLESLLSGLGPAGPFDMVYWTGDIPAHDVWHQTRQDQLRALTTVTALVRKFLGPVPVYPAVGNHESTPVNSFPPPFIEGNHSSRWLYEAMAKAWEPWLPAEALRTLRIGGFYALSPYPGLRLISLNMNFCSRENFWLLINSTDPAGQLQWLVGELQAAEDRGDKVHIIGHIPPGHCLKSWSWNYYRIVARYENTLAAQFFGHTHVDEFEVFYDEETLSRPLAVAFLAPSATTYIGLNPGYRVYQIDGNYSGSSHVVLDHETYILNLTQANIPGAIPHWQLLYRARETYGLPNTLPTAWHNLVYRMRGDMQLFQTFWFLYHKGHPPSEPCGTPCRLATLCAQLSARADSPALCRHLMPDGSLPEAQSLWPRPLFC
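Human placenta-derived ASM preincubated with compound 10 min at room temperature, then reacted with 9 uM (final) fluorogenic HMU-PC substrate for 60 min at 37 C. Stop solution raises pH to 10; fluorescence read at Ex 386/Em 447 nm.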
Each line names hits and unclear results; the compound was inactive in the other large screens; ! = not active in a repeat. Hits are enriched below; roughly 19% of the tested compounds scored in any of these assays. Unless noted, calls follow the shape of the dose curve; as a rule, active = well fitted curve in the direction sought with a large enough effect; inconclusive = small, poorly fitted or top-dose-only effect, or another doubt; inactive = no such curve, though single readings can be large; an effect the other way counts as inactive or inconclusive.

c1cc(-c2cnc3cccnn23)c2cccnc2c1	TDP1 cell CPT 9.2µM, TDP1 cell noCPT inconclusive (no result: S-ASM inh)
Cc1ccccc1C(=O)N1CCc2cc(-c3nc(NC(=O)Cc4ccc5c(c4)OCO5)sc3C)ccc21	TDP1 cell CPT 7.31µM, IL-1B inflam inh inconclusive, TGFb inhibitor inconclusive, TDP1 cell noCPT 6.51µM
CN(C(=O)CSc1nnc(-c2ccc(OC(F)F)cc2)n1N)C1CCS(=O)(=O)C1 (stereo unspecified)	none
CN1CC=C2C(C#N)=C(N)C(C#N)(C#N)[C@H](c3ccoc3)[C@H]2C1	TDP1 cell CPT inconclusive, TDP1 cell noCPT 20.6µM
COC(=O)[C@H](Cc1ccccc1)NC(=O)C1(OC(C)=O)CC(OC(C)=O)C(OC(C)=O)C(OC(C)=O)C1 (stereo partly specified)	none
Cc1ccc(C)c(-n2cc(CNCCc3cnccn3)c(-c3ccccc3)n2)c1	TDP1 cell CPT inconclusive, IL-1B inflam inh inconclusive, TGFb inhibitor inconclusive, TDP1 cell noCPT inconclusive
COc1cc(C)nc(N2CCCC(C(=O)Nc3cc(Cl)ccc3OC)C2)n1 (stereo unspecified)	TDP1 cell CPT inconclusive, TGFb inhibitor inconclusive, TDP1 cell noCPT inconclusive
O=C(Nc1ccc(Cl)c(S(=O)(=O)N2CCOCC2)c1)c1cc(-c2ccccn2)nc2ccccc12	TDP1 cell CPT inconclusive, IL-1B inflam inh inconclusive, TDP1 cell noCPT 23µM
COc1ccccc1OCc1ccc(C(=O)Nc2ccc(C)c(C)c2)o1	TDP1 cell CPT 23µM, TDP1 cell noCPT inconclusive (no result: IL-1B inflam inh, S-ASM inh)
O=C1NC(Cc2c[nH]c3ccccc23)C(=O)N1Cc1ccc(CN2C(=O)NC(Cc3c[nH]c4ccccc34)C2=O)cc1 (stereo unspecified)	TDP1 cell CPT inconclusive, TGFb inhibitor inconclusive, TDP1 cell noCPT 23µM
CNC(=O)c1ccsc1NC(=O)c1ccc(S(=O)(=O)N2CCCc3ccccc32)cc1	TDP1 cell CPT 21µM, TGFb inhibitor inconclusive, TDP1 cell noCPT 21µM
COc1ccc(C=O)cc1CSc1ncccc1C(=O)O	none
CC(=O)c1ccc(NC(=O)Nc2nnc(N3CCCC(C)C3)s2)cc1 (stereo unspecified)	TDP1 cell CPT 6.5µM, TDP1 cell noCPT 18µM (no result: IL-1B inflam inh, S-ASM inh)
COCCCNC(=O)c1c(N)n(-c2cccc(S(N)(=O)=O)c2)c2nc3ccccc3nc12	TDP1 cell CPT inconclusive, IL-1B inflam inh -53, TGFb inhibitor inconclusive, TDP1 cell noCPT inconclusive
CN(C)C(=O)CCC(=O)NCC1Cc2cccc(-c3ccccc3C(F)(F)F)c2O1 (stereo unspecified)	TDP1 cell CPT inconclusive (no result: IL-1B inflam inh, TGFb inhibitor, HepG2 tox, S-ASM inh)
Fc1ccc(Nc2nnc(C(F)(F)F)s2)cc1	IL-1B inflam inh -69
O=C(N/N=C/c1c(O)ccc2ccccc12)c1cccnc1	TDP1 cell CPT 1.2µM, TDP1 cell noCPT 1µM
O=C(Nc1cccc(C(F)(F)F)c1)c1cc2c(=O)c3ccccc3oc2nc1C(F)(F)F	TDP1 cell CPT inconclusive, TDP1 cell noCPT 29.1µM
CCOc1ccc(-c2[nH]ncc2-c2ccc(Cl)cc2)c(O)c1	TDP1 cell CPT 16µM, TGFb inhibitor inconclusive, TDP1 cell noCPT inconclusive
FC(F)(F)c1cc(CCN2CCNC[C@@H]2c2ccccc2)cc(C(F)(F)F)c1	TDP1 cell CPT 16µM, IL-1B inflam inh inconclusive, TGFb inhibitor inconclusive, TDP1 cell noCPT inconclusive
COc1ccc([C@H]2CC(=O)C=C(c3ccc(-c4ccccc4)c(F)c3)C2)cc1	none
C[C@@]12C(=O)N(CC3CC3)CC(=O)N1[C@H](/C=C/c1ccccc1)[C@@H]1C(=O)N(c3ccccc3)C(=O)[C@@H]12	none
Cc1ccc(S(=O)(=O)CC(=O)Nc2nc3ccc(S(N)(=O)=O)cc3s2)cc1	none
O=C(CCCn1c(SCc2cccc([N+](=O)[O-])c2)nc2ccccc2c1=O)NCC1CCCO1 (stereo unspecified)	TDP1 cell CPT inconclusive, IL-1B inflam inh inconclusive, TDP1 cell noCPT 23µM
CN1CCN(C(=O)c2cc3ccccc3[nH]2)CC1	none
